Outcome and AC50 data for 23 molecules are collected here from PubChem BioAssay (EPA / NIEHS).

A short description of test [1]: ACEA_ER_80hr: ACEA Biosciences xCELLigence Real-Time Cell Analysis on Estrogen Receptor Agonism for Proliferation (AID 2282667; active means hit-call score of the fitted dose curve at least 0.9, where 1 is the maximum). The note with it: T47D proliferation, impedance (xCELLigence), 80 h. The method, boiled down:
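Estrogen-driven proliferation is captured as electrode impedance in T47D cells 80 h after compound addition. Test articles ran at 8 concentrations, 1:4 dilutions from 100 uM final, in two replicate plates.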

A short description of test [2]: ATG_CRE_CIS: Attagene CIS-FACTORIAL HepG2 Assay for human cAMP Responsive Element (CRE) binding protein 3 (AID 2282926). The note with it: HepG2 CRE cis-reporter, Attagene multiplexed mRNA; actives raise or lower the signal. The essentials:
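Liver-derived HepG2, transfected with a CRE-containing reporter panel, exposed 24 h; transcript levels sized and quantified by capillary electrophoresis of labelled amplicons; signal changes either way referenced to vehicle.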

Test [3] concerns the target CCAAT/enhancer-binding protein beta (Homo sapiens) (UniProt P17676). The test can be described thus: ATG_C_EBP_CIS: Attagene CIS-FACTORIAL HepG2 Assay for human CCAAT/Enhancer Binding Protein (C/EBP) beta (AID 2282927). The note with it: HepG2 Attagene cis-factorial transcription factor reporter; actives raise or lower the signal. The essentials:
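Chemical-treated HepG2 cells (24 h) bearing cis-regulated reporter constructs were processed for total RNA, then reverse transcription, PCR amplification, fluorescent primer extension and fragment analysis; gain- and loss-of-signal were fitted against DMSO.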

Test [4] is described as follows: ATG_CMV_CIS: Attagene CIS-FACTORIAL HepG2 Assay for human CMV (Internal Marker) (AID 2282928).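 Further: endpoint acts as a background internal control marker rather than a target.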 The settings on record: HepG2 CMV promoter reporter, transcription factor profiling; actives raise or lower the signal. The essentials:
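Reporter transcripts from transfected HepG2 cells are isolated after 24 h of chemical dosing, reverse-transcribed and amplified. Fragments labeled with 6-FAM are cut with HpaI and quantified by capillary electrophoresis; DMSO defines baseline.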

Test [5] can be described thus: ATG_DR4_LXR_CIS: Attagene CIS-FACTORIAL HepG2 Assay for human Liver X Receptor (LXR), DR4 submotif (AID 2282929). The note with it: HepG2 Attagene DR4 cis-reporter, mRNA transcription; actives raise or lower the signal. The essentials:
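HepG2, transient MRTU transfection, cis-element (DR4) promoter; 24 h compound exposure; total RNA → oligo(dT) RT → PCR → 6-FAM primer extension → HpaI cut → CE. Gain/loss vs DMSO, bidirectional fit.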

The target in test [6] is Aryl hydrocarbon receptor (Homo sapiens) (UniProt P35869). In words: ATG_Ahr_CIS: Attagene CIS-FACTORIAL HepG2 Assay for human Aryl Hydrocarbon Receptor (Ahr) (AID 2282930). The note with it: HepG2 AhR cis-factorial reporter transcription; actives raise or lower the signal. The method, boiled down:
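Following 24 h of chemical dosing, transfected HepG2 liver cells with cis-driven reporter units were lysed for RNA; reporter mRNA was quantified via RT-PCR and capillary electrophoresis, and responses fitted bidirectionally from DMSO.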

The nature of test [7]: ATG_AP_1_CIS: Attagene CIS-FACTORIAL HepG2 Assay for human Activator Protein 1 (AP-1) (AID 2282931). The settings on record: HepG2 Attagene cis-factorial AP-1 reporter mRNA; actives raise or lower the signal. The essentials: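 Transient MRTU transfection of HepG2 → 24 h chemical treatment → RNA isolation, RT-PCR, 6-FAM labelling, HpaI digest → capillary electrophoresis. Fit: bidirectional, DMSO negative control.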

A short description of test [8]: ATG_AP_2_CIS: Attagene CIS-FACTORIAL HepG2 Assay for human Activator Protein 2 (AP-2) (AID 2282932). The note with it: HepG2 AP-2 cis-reporter, Attagene transcription factor profiling; actives raise or lower the signal. The method, boiled down: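 Cells (HepG2) transfected with promoter-driven reporter constructs, treated 24 h. Total RNA reverse-transcribed, reporter cDNA PCR-amplified, FAM-labelled by primer extension, digested, resolved by capillary electrophoresis. Activity fitted both directions versus DMSO.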

A short description of test [9]: ATG_BRE_CIS: Attagene CIS-FACTORIAL HepG2 Assay for human Bone Morphogenetic Protein (BMP) Response Element (BRE) (AID 2282933). The note with it: HepG2 BMP response element reporter, Attagene transcription factor profiling; actives raise or lower the signal. The essentials: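 HepG2 cells transiently transfected with multiplexed cis-element reporter units were dosed with chemical for 24 h. Reporter mRNA was measured by RT-PCR with fluorescent labelling, HpaI digestion and capillary electrophoresis; bidirectional fitting relative to DMSO.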

For test [10], the target named is Retinoic acid receptor alpha (Homo sapiens) (UniProt P10276). In words: ATG_DR5_RAR_CIS: Attagene CIS-FACTORIAL HepG2 Assay for human Retinoic Acid Receptor Alpha (RARE), DR5 submotif (AID 2282934).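 On AC50: reporter responds to endogenous RAR alpha beta and gamma in HepG2 not RARA alone.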 The note with it: HepG2 Attagene cis-factorial RARE DR5 reporter, mRNA; actives raise or lower the signal. The essentials: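 Transfected HepG2 reporter cells are exposed to chemicals for 24 h. Then RNA is extracted and the DR5 element reporter transcript is measured by RT-PCR and capillary electrophoresis, with bidirectional curve fitting relative to DMSO.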

Results filed as inconclusive are left out. Activity calls are given as the source filed them. How the source made its calls, unless noted: active means hit-call score of the fitted dose curve at least 0.9, where 1 is the maximum; inactive means score below 0.9.

Chain of Aryl hydrocarbon receptor (Homo sapiens) (P35869 whole entry, looked up): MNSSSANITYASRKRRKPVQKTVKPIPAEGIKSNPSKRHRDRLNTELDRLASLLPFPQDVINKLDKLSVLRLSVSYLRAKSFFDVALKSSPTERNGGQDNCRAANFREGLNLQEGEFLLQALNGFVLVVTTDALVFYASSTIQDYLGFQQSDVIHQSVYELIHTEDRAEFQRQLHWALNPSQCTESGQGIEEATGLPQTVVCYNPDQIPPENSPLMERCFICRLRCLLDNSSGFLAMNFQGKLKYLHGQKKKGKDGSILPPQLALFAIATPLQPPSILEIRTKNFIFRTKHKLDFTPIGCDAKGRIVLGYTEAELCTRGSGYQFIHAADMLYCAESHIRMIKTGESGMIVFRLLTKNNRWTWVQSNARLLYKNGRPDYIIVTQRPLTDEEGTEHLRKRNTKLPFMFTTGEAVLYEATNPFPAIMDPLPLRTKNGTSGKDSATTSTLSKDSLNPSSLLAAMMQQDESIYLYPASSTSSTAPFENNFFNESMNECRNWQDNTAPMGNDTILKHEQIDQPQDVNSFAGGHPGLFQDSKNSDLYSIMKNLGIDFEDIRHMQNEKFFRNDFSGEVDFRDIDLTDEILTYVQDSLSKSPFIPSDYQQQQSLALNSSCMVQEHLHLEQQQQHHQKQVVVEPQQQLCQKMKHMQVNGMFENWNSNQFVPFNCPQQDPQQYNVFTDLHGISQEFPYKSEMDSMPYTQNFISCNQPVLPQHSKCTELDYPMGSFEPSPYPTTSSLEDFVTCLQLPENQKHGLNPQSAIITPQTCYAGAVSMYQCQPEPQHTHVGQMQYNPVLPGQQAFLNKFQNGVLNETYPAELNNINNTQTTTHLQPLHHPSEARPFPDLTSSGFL
Chain of Retinoic acid receptor alpha (Homo sapiens) (P10276 whole entry, looked up): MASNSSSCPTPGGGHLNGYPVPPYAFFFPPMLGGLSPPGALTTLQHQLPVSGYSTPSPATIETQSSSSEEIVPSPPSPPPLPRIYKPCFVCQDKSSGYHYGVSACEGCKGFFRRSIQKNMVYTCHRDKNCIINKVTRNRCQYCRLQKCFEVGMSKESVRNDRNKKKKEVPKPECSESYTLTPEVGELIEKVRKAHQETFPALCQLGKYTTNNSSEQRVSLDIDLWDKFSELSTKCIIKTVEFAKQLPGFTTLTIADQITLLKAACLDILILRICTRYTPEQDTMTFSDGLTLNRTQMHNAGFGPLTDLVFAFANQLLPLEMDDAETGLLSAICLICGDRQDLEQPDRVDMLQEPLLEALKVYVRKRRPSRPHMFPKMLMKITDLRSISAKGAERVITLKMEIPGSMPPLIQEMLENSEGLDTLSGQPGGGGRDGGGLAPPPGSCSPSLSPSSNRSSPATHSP
Chain of CCAAT/enhancer-binding protein beta (Homo sapiens) (P17676 whole entry, looked up, the tested form may be a part): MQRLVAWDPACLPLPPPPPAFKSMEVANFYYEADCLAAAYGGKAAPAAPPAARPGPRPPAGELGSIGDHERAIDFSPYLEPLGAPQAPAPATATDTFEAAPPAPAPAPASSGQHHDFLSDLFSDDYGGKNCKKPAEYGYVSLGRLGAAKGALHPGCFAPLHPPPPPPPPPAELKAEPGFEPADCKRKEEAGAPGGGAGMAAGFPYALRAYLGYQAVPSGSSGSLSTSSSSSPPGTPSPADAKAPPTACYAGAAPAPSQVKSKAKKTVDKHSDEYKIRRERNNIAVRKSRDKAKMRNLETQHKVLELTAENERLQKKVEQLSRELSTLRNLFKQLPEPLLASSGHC

Turning to `CC(CC(C)C)=NO`, the call in [1], in test [2], in test [3], in test [4], in [5] and in test [6] was inactive. Also, the molecule was called inactive in test [7], in test [8], in test [9] and in [10].
With `C=CC(C)(O)CC/C=C(\C)CC` (stereo not given), the molecule was called inactive in test [1], in test [2], in [3], in test [4], in test [5] and in [6]. Also, the molecule was classed as inactive in [7], in test [8], in test [9] and in test [10].
Take `CCCCCCCCCCCC(=O)OCC`: the outcome in test [1], in test [2], in test [3], in test [4], in test [5] and in test [6] was inactive. Besides, the molecule was classed as inactive in test [7], in test [8], in test [9] and in test [10].
As for `C=C(C)OC(C)=O`, the result in test [1], in test [2], in [3], in test [4], in [5] and in test [6] was inactive. The molecule was classed as inactive in test [7], in test [8], in [9] and in test [10].
`C=CCCCCCCCCOC(C)=O`: the molecule was called inactive in [1], in test [2], in [3], in test [4], in test [5] and in test [6]. For the same molecule, the outcome in [7], in test [8], in test [9] and in test [10] was inactive.
With `CCCCCCCOC(=O)c1ccc(O)cc1`, the concentration at half-maximal activity (AC50) – broadly, the midpoint of the concentration-response curve, whichever way the signal moves – is 0.496 µM (active) in [1], 24.3 µM (active) in [5], 49.8 µM (active) in [6] and 53.1 µM (active) in [10]. The molecule was classed as inactive in [2], in test [3], in test [4], in test [7], in test [8] and in test [9].
Consider `CC(C)(c1ccccc1)c1ccc(Nc2ccc(C(C)(C)c3ccccc3)cc2)cc1`, for which the outcome in [1], in [2], in test [3], in test [4], in [5] and in [6] was inactive. In addition, the molecule was called inactive in [7], in test [8], in test [9] and in test [10].
On to `CCCCCCCCCCCC(=O)N(C)CC(=O)O`, for which the result in [1], in test [2], in test [3], in test [6], in test [7] and in [8] was inactive. Besides, the call in [9] and in test [10] was inactive. Besides, the AC50 in test [4] and in test [5] was 97.5 µM (active) each time.
As to `CC(C)[N+](C)(CCOC(=O)C1c2ccccc2Oc2ccccc21)C(C)C`, the molecule was called inactive in test [1], in test [2], in test [3], in test [4], in [5] and in test [6]. Moreover, the result in [7], in test [8], in [9] and in test [10] was inactive.
For `CCCC(C)C(=O)OCC` (stereo not given), the result in [1], in test [2], in test [3], in test [4], in test [5] and in test [6] was inactive. The molecule was classed as inactive in test [7], in test [8], in test [9] and in [10].
In the case of `O=C(O)c1ccc2c(c1)C(=O)OC2=O`, the molecule was classed as inactive in test [1], in test [2], in test [3], in test [4], in test [5] and in test [6]. Moreover, the call in test [7], in [8], in test [9] and in test [10] was inactive.
Regarding `O=C(Oc1ccccc1)c1ccccc1C(=O)Oc1ccccc1`, the call in test [1], in test [2], in test [3], in test [4], in test [5] and in test [6] was inactive. Besides, the result in [8], in test [9] and in test [10] was inactive. Also, in test [7], the half-maximal activity concentration (AC50) is 46.3 µM (active).
As to `CCCCCC(=O)OCC`, the result in test [1], in test [2], in [3], in test [4], in [5] and in [6] was inactive. The result in test [7], in test [8], in test [9] and in test [10] was inactive.
As for `CC(C)COC(=O)CC(C(=O)OCC(C)C)S(=O)(=O)O` (stereo not given), the molecule was called inactive in test [1], in test [2], in [3], in test [4], in test [5] and in [6]. Also, the molecule was classed as inactive in [7], in [8], in [9] and in [10].
With `Nc1ccc(O)c([N+](=O)[O-])c1`, the molecule was classed as inactive in test [1], in test [2], in test [3], in [4], in test [5] and in [7]. The molecule was classed as inactive in test [8], in test [9] and in test [10]. Moreover, in test [6], the AC50 was 13.9 µM (active).
For the molecule `CC(=O)OC(C)c1ccccc1` (stereo not given), the call in test [1], in test [2], in test [3], in test [4], in test [5] and in test [6] was inactive. Also, the result in test [7], in test [8], in [9] and in test [10] was inactive.
Regarding `C=CC(=O)OCCCCCCOC(=O)C=C`, the AC50 is 10.5 µM (active) in test [1], 56.6 µM (active) in [4], 49.7 µM (active) in test [5] and 24.5 µM (active) in [9]. Besides, the molecule was called inactive in test [2], in test [3], in test [6], in test [7], in test [8] and in test [10].
As to `C=CC(=O)O[C@H]1C[C@@H]2CC[C@@]1(C)C2(C)C`, the call in [1], in test [3], in test [4], in test [5], in test [6] and in test [9] was inactive. In addition, the AC50 was 180 µM (active) in test [2], 75.3 µM (active) in [7], 100 µM (active) in test [8] and 177 µM (active) in [10].
As for `Cn1cccc1`, the outcome in test [1], in test [2], in [3], in [4], in test [5] and in test [6] was inactive. For the same molecule, the molecule was classed as inactive in [8], in [9] and in test [10]. Also, the AC50 in test [7] is 26.4 µM (active).
Consider `Nc1ccnc(=O)[nH]1`, for which the call in [1], in test [2], in test [3], in [4], in test [5] and in test [6] was inactive. Moreover, the outcome in test [7], in test [8], in [9] and in [10] was inactive.
In the case of `[Cl][Eu]([Cl])[Cl]`, the molecule was called inactive in test [1], in test [2], in test [3], in test [4], in test [5] and in [6]. Besides, the molecule was called inactive in [7], in test [8], in [9] and in [10].
`CCOB(OCC)OCC`: the outcome in [1], in test [2], in test [3], in test [4], in [5] and in test [6] was inactive. The call in [7], in test [8], in [9] and in test [10] was inactive.
Regarding `CO[Si](C)(C)OC`, the molecule was classed as inactive in test [1], in test [2], in test [3], in [4], in test [5] and in [7]. In addition, the molecule was called inactive in test [8], in [9] and in test [10]. The concentration at half-maximal activity (AC50) in test [6] was 0.376 µM (active).
